From PubChem BioAssay AID492965 (The Scripps Research Institute Molecular Screening Center, 2010) come the findings set out here.

The structures appear in SMILES notation. Among all 1,100 compounds or so, about 100 (9.1%) were called active. A selection follows. A number with no mark means an inactive call.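 Rule for the calls: active = inhibition above a per-plate limit, the mean inhibition of that plate's test compounds plus 3 SD (cut at about 25% in these data); inactive = the rest.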

This assay can be described thus: nonselective Gq signaling antagonists, untransfected CHO – cell-based, fluorescence, CHO-K1, triplicate, counter-screen for OX1R antagonist project (AID 492965).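 Note: 0% = ATP challenge with DMSO and 100% = DMSO without ATP.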 Particulars: parental CHO-K1, ATP-induced calcium, Fluo-8 fluorescence; at 5.6 µM; stronger effect = higher value. (In general: The purpose of a counterscreen is to sort out artefacts and off-target activity.)
The inhibition is the drop in the measured response relative to a control, in per cent. For the compound `O=C(OC1CCOC1=O)c1ccc(-c2nc3ccccc3s2)s1` (stereo not given), the inhibition was 10.7%.
Regarding `Cc1cccc(NC(=O)Nc2cccc(Oc3c(F)c(F)c(F)c(F)c3F)c2)c1`, the inhibition was 38.9% (active).
`COc1ccccc1CNC(=O)C1CCCN(S(=O)(=O)c2cccc3cccnc23)C1` (stereo not given): the inhibition is -8.22%.
The result for `Cc1cc(C)cc(NC(=O)C2CCCN2S(=O)(=O)c2cccc3cccnc23)c1` (stereo not given) reads -10.6%; that for `COC(=O)c1sccc1NC(=O)CSc1ccccc1NS(=O)(=O)c1cc(Cl)ccc1Cl`, 8.36%; that for `CCOc1cc(/C=C(\C#N)c2nc(-c3cccs3)c(NC(C)=O)s2)ccc1O`, 14.1%.
In the case of `CCOC(=O)c1cccc(NC(=O)CN(c2ccc(C)cc2)S(=O)(=O)c2c(C)noc2C)c1`, the inhibition is -18.6%.
As for `N#C/C(=C1\CCCN1)c1nc(-c2ccccc2)cs1`, the inhibition is 3.08%.
Take `Cc1cccc(NS(=O)(=O)c2cccc(C(=O)NNC(=O)c3ccccc3O)c2)c1`: the inhibition was 15.6%.
For the compound `CC(Oc1ccc2ccccc2c1)C(=O)NNC(=S)NC(=O)c1ccco1` (stereo not given), the inhibition is -8.71%.
On to `O=C1c2ccccc2S(=O)(=O)N1CC(O)Cn1c2ccccc2c2ccccc21` (stereo not given), for which the inhibition was 4.28%.
Next, `S=C(NCc1ccc(Cl)cc1)NC12CC3CC(CC(C3)C1)C2`: 14%.
Next, `CCCN(CC(=O)Nc1ccccc1OC)C(=O)CCC(=O)c1ccc(F)cc1`: -5.67%.
Next, `CCCc1nc2c(c(=O)c3ccccc3n2C)c(=O)n1C1CCCCCC1`: -3.88%; `Cc1cc(N2CCCC2=O)cc(C)c1S(N)(=O)=O`: -0.33%.
For `S=c1[nH]nc(-c2cc(-c3ccccc3)n[nH]2)n1/N=C/c1c2ccccc2cc2ccccc12`, the inhibition was -7.45%.
Next, `Cc1ccccc1S(=O)(=O)N1[C@@H](c2cccc(Cl)c2)C(C(=O)O)=CC[C@H]1c1ccc(Cl)cc1`: 13.3%; `O=C(NC(Cc1c[nH]c2ccccc12)C(=O)N/N=C/c1ccc(Br)cc1)c1cccs1` (stereo not given): 3.66%; `CC(C)(C)NC(=O)CN(C(=O)c1csnn1)c1ccccc1-c1ccccc1`: -0.67%.
Next, `O=C(Nc1cccc2cccnc12)c1cccc(N2C(=O)CCC2=O)c1`: -5.5%; `Nc1nc(COC(=O)CCC(=O)c2ccc(Cl)cc2)nc(Nc2ccccc2)n1`: -7.47%.
The result for `O=C(N/N=C/c1sc(N2CCCCC2)nc1-c1cccs1)c1cccnc1` reads -6.04%; that for `COc1ccc(N2CC(C(=O)NCCN3C(=O)S/C(=C\c4cccnc4)C3=O)CC2=O)c(OC)c1` (stereo not given), -8.16%; that for `CCC(=O)N(C)C(c1ccccc1Cl)c1nnnn1-c1c(C)cccc1C` (stereo not given), -6.17%.
Turning to `CCCCCCCC(=O)NC(Nc1ccccc1OC)C(Cl)(Cl)Cl` (stereo not given), the inhibition was -10.6%.
The result for `CCOC(=O)c1c(-c2ccc(C)cc2C)csc1NC(=O)CSc1nnnn1C` reads -6.6%; that for `COc1cc2ccccc2cc1C(=O)Nc1ccc(N2CCOCC2)cc1`, -8.59%; that for `Cc1cc(C(=O)NC2CCCc3c2cnn3-c2cccc(C)c2C)c(C)o1` (stereo not given), 34% (active).
Next, `COc1ccc2sc(-c3ccc(N(C)C)cc3)c(C#CCO)c2c1`: -6.95%.
Regarding `COc1cccc(C(=O)NC(=O)Nc2nc(C)cc(C(F)(F)F)n2)c1`, the inhibition was -10.8%.
As for `CCn1c(SCC(=O)c2ccc3ccccc3c2)nnc1-c1cccs1`, the inhibition was -8.88%.
Take `NC(=O)C1=C[C@@H](c2ccc3c(c2)OCO3)C[C@@H](OCCCCO)O1`: the inhibition is -5.99%.
The result for `O=C(Cn1[nH]c(=O)c2ccccc2c1=O)Nc1cccc(-c2nnc3n2CCCCC3)c1` reads -5.39%; that for `CCOc1ccc(CCNC(=O)C(CC)n2nc(C)n3c(cc4sccc43)c2=O)cc1OCC` (stereo not given), -2.6%; that for `CN(c1ccccc1)S(=O)(=O)c1cccc(NC(=O)Cc2ccc(Cl)cc2)c1`, 6.81%.
Next, `CCc1ccccc1OCC(=O)Nc1ccc(C)c(S(=O)(=O)N2CCCCCC2)c1`: 2.45%; `CCOC(=O)N1CCN(C(=O)c2ccc(S(=O)(=O)Nc3cccc(C(F)(F)F)c3)cc2)CC1`: 9.17%.
The result for `c1coc(CNc2ncnc3ccccc23)c1` reads 26.1% (active); that for `N#CC(=C1SC=CS1)c1nc(-c2ccccc2)cs1`, -3.94%.
Consider `COCc1c(C(=O)OCC(=O)Nc2ccc(OC(F)F)cc2)oc2ccccc12`, for which the inhibition was -3.09%.
Next, `Cc1cc(-c2ccc(C)c(S(=O)(=O)NC(C)Cc3ccco3)c2)on1` (stereo not given): -8.08%; `O=C(CCCN1CCc2[nH]c3ccc(F)cc3c2C1)c1ccc(F)cc1`: 26.8% (active).
The result for `CC1(C)C2CC=C(/C=N/NC(=O)C3CC3)C1C2` (stereo not given) reads -15%.
Next, `COc1ccc(/C=C/C(=O)c2ccc(NS(=O)(=O)c3ccc(C)cc3)cc2)cc1O`: 2.08%.
With `CCOc1ccc(/C=C/C(=O)OCC(=O)c2ccccc2OC)cc1OC`, the inhibition was -17.5%.
Next, `O=C(Nc1cccc(NC(=O)N2CCN(c3ccccc3)CC2)c1)N1CCN(c2ccccc2)CC1`: 6.96%.
Next, `O=C1C=C(c2ccc(Cl)cc2)C(=O)N1Nc1ccccc1`: 22.4%.
Next, `COc1cc(CN2CC(C)CC(C)C2)cc([N+](=O)[O-])c1O` (stereo not given): 22.2%; `Cn1c(N)c(C(=O)COC(=O)c2ccc3ccccc3c2)c(=O)n(C)c1=O`: 1.91%; `N#Cc1nc(-c2cccc3ccccc23)oc1N`: -11.2%.
For `N/C(=N\OC(=O)Nc1ccc(Cl)c(Cl)c1)c1ncc(C(F)(F)F)cc1Cl`, the inhibition was 14.7%.
The result for `Cc1ccc(NC(=O)COc2ccc(-n3ccnc3)cc2)cc1Cl` reads 15.7%; that for `C=CCn1c(SCC(=O)Nc2nc3ccccc3s2)nnc1-c1ccccc1O`, -4.55%.
Next, `N#C/C(=C/c1ccc(N2CCCCC2)o1)C(=O)NCCc1c[nH]c2ccccc12`: 31.6% (active).
The result for `O=C(N/N=C/c1c(Cl)[nH]c2ccccc12)c1sc2ccccc2c1Cl` reads 10.8%; that for `Cc1ccc2c(C)c(C(=O)N(C)CCC3CCCCO3)oc2c1C` (stereo not given), -10%.
With `CC1CCCN(CC(O)COCc2ccccc2)C1` (stereo not given), the inhibition is -5.68%.
Next, `COc1cccc(/C=N/Nc2cc(C)nc(-c3ccccc3O)n2)c1O`: -5.66%; `CC(=O)Nc1cccc(OCC(=O)/C=C2\N(C)c3ccccc3C2(C)C)c1`: 6.99%.
The result for `Cc1ccc(S(=O)(=O)N2CCN(c3ncnc4ccccc34)CC2)cc1` reads 50.8% (active).
Next, `C/C(N)=C(/C#N)C(=O)COC(=O)c1cc(-c2ccc(C)cc2)nc2ccccc12`: -4.89%.
Turning to `COc1cccc(/C=N/NC(=O)c2[nH]nc3c2CCc2ccccc2-3)c1O`, the inhibition is -10.5%.
`CCOC(=O)N1CCN(c2cc(C)c([N+](=O)[O-])cc2F)CC1`: the inhibition is 13.3%.
The result for `COc1ccc2[nH]cc(/C=C(/C#N)S(=O)(=O)c3ccccc3)c2c1` reads -11.6%.
Next, `CCCCC(=O)NNC(=S)NC(=O)C(c1ccccc1)c1ccccc1`: 34.8% (active).
